Assay results: PubChem BioAssay (Tox21)
Results filed as inconclusive are left out. Active and inactive are the calls of the source. Unless noted, the call rests on the fitted dose curve; in most records, active means well fitted curve in the direction sought with a large enough effect in the repeat runs; inconclusive means weak or mixed curves; inactive means no such curve, though single readings can be large; an effect the other way counts as inactive or inconclusive.

Key:
[1] = qHTS assay for small molecules that induce genotoxicity in human embryonic kidney cells expressing luciferase-tagged ATAD5 (AID 651632); further: nearly all actives have a fitted effect of over 15% in size
Outline: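 Test compounds were delivered by pin tool onto HEK293T reporter cells (2,000/well) expressing ATAD5 fused to luciferase. After 16 hr at 37C, 5% CO2, Amplite was added for 30 min at room temperature and luminescence was measured.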

[2] = qHTS assay for small molecule agonists of the p53 signaling pathway - cell viability (AID 651633; calls by dose curve; further: series mostly up to about 83 µM; nearly all actives have a fitted effect of over 30% in size)
Outline: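 p53RE-bla cells were treated with compound for 16 hours at 37 C. Cytotoxicity was then measured as CellTiter-Glo luminescence after 30 min at room temperature.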

[3] = qHTS assay for small molecules that induce genotoxicity in human embryonic kidney cells expressing luciferase-tagged ATAD5 - cell viability (AID 651634; calls by dose curve; further: nearly all actives have a fitted effect of over 25% in size)
Outline: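 Quantitative high-throughput format. HEK293T cells expressing ATAD5 fused to luciferase were plated at 2,000 cells/well and treated 15.5 hr with compound versus DMSO. Viability was determined by fluorescent live-cell protease substrate, 30 min at 37C.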

[4] = qHTS assay for small molecule disruptors of the mitochondrial membrane potential - cell viability (AID 720634; calls by dose curve;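 further: human HepG2 liver cancer cells; series mostly up to about 83 µM; nearly all actives have a fitted effect of over 20% in size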)
Outline: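 Same-well counter-screen: following the MMP dye addition, CellTiter-Glo was added to 1 hr compound-treated HepG2 cells and luminescence read after 30 min at room temperature.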

[5] = qHTS assay to test for compound auto fluorescence at 590 nm (red) in HepG2 cells (AID 720674)
Outline: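 HepG2 cells, 2,000 per well in MEM with 10% FBS, attached overnight at 37 C, then got 23 nL compound or DMSO. After 1 hr at 37 C, 5% CO2, red fluorescence was read at 540/590 nm against Rose Bengal sodium as reference.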

[6] = qHTS assay to test for compound auto fluorescence at 535 nm (green) in HepG2 cells (AID 720675)
[7] = qHTS assay to test for compound auto fluorescence at 460 nm (blue) in HEK293 cells (AID 720678)
Outline: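 Intrinsic compound fluorescence is recorded in live HEK293 cultures after overnight incubation at 37C, 5% CO2, using excitation 405 nm and emission 460 nm. Values are referenced to triamterene.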

[8] = qHTS assay to test for compound auto fluorescence at 590 nm (red) in HEK293 cells (AID 720679)
Outline: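 Red autofluorescence, HEK293 cells: 2,000 cells/well; attach 4-5 hr 37C; add 23 nL cpd or DMSO; incubate o/n 37C 5% CO2; read Ex540/Em590; Rose Bengal sodium reference.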

[9] = qHTS assay for small molecule agonists of the p53 signaling pathway (AID 651631; calls by dose curve; further: nearly all actives have a fitted effect of over 15% in size)
Outline: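 Readout was fluorescence from the LiveBLAzer FRET substrate, applied for 2 h at room temperature after 16 h compound exposure at 37 °C. Cells were the p53RE-bla HCT-116 line, with beta-lactamase driven by p53 response elements.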

[10] = qHTS assay for small molecule disruptors of the mitochondrial membrane potential (AID 720635)
Outline: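 HepG2 cells exposed to compound 1 hr at 37C, then Mito-MPS dye 30 min. Ratio read of aggregate (540/590 nm) versus monomer (490/535 nm) fluorescence.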
On the % scale 0 is the no-effect control and ±100 the full control effect.

CC(C)(C)c1ccc(-c2ccc(C(C)(C)C)cc2)cc1
inactive: Potency [1] | Potency [2] | Potency [3] | outcome [4] | outcome [5] | outcome [6] | outcome [7] | outcome [8]

O=S(=O)(O)c1cc(O)c(O)c(S(=O)(=O)O)c1
inactive: Potency [1] | Potency [2] | Potency [3] | outcome [4] | outcome [6] | outcome [7] | outcome [8]

CCCC[N+](C)(CCCC)CCCC
inactive: Potency [1] | Potency [2] | Potency [3] | outcome [4] | outcome [5] | outcome [6] | outcome [7] | outcome [8]

C=CC(=O)OCCCl
inactive: Potency [9] | Potency [2] | outcome [4] | Potency [10] | outcome [5] | outcome [6] | outcome [7] | outcome [8]

CC(C)(N)C#N
inactive: Potency [1] | Potency [2] | Potency [3] | outcome [4] | outcome [5] | outcome [6] | outcome [7] | outcome [8]

CCO[Si](OCC)(OCC)c1ccccc1
inactive: Potency [1] | Potency [2] | Potency [3] | outcome [4] | outcome [6] | outcome [7] | outcome [8]

CO[C@@]1(NC(=O)C(C(=O)O)c2ccc(O)cc2)C(=O)N2C(C(=O)O)=C(CSc3nnnn3C)CO[C@@H]21 (some centres undefined)
inactive: Potency [1] | Potency [2] | Potency [3] | outcome [4] | fluorescence, relative to Rose Bengal [5] 0.111% [at 18.6 µM] | fluorescence, % of fluorescein control [6] -0.0745% [at 18.6 µM] | fluorescence, % of triamterene [7] 0.184% [at 18.6 µM] | fluorescence, % of fluorescent control [8] 0.0051% [at 18.6 µM]

CCCCOC(=O)CCC(C)=O
inactive: Potency [1] | Potency [2] | Potency [3] | outcome [4] | Potency [10] | outcome [5] | outcome [6] | outcome [7] | outcome [8]

O=C(O)c1cn(C2CC2)c2cc(N3CCNCC3)c(F)cc2c1=O
inactive: Potency [1] | Potency [2] | Potency [3] | outcome [4] | fluorescence, % of fluorescein control [6] 0.0071% [at 18.6 µM] | fluorescence, % of triamterene [7] 0.0142% [at 18.6 µM] | fluorescence, % of fluorescent control [8] -0.0071% [at 18.6 µM]

O=C(O)Cc1csc(-c2ccc(Cl)cc2)n1
inactive: Potency [1] | Potency [2] | Potency [3] | outcome [4] | Potency [10] | outcome [5] | outcome [6] | outcome [7] | outcome [8]

CCCCc1nc(Cl)c(CO)n1Cc1ccc(-c2ccccc2-c2nn[nH]n2)cc1
inactive: Potency [1] | Potency [2] | Potency [3] | outcome [4] | outcome [5] | outcome [6] | outcome [7] | outcome [8]

CCCOC(=O)CC
inactive: Potency [1] | Potency [2] | Potency [3] | outcome [4] | outcome [5] | outcome [6] | outcome [7] | outcome [8]

FB(F)F
inactive: Potency [1] | Potency [2] | Potency [3] | outcome [4] | outcome [5] | outcome [6] | outcome [7] | outcome [8]

N[C@@H](CCC(=O)O)C(=O)O
inactive: Potency [1] | Potency [2] | Potency [3] | outcome [4] | outcome [5] | outcome [6] | outcome [7] | outcome [8]

O=C(O)CNC(=O)c1ccccc1
inactive: Potency [1] | Potency [2] | Potency [3] | outcome [4] | outcome [5] | outcome [6] | outcome [7] | outcome [8]

CCOc1ccc2nc(S(N)(=O)=O)sc2c1
inactive: Potency [1] | Potency [2] | Potency [3] | outcome [4] | outcome [5] | outcome [6] | outcome [7] | outcome [8]

CC(=O)NC(=O)c1ccccc1O
inactive: Potency [1] | Potency [2] | Potency [3] | outcome [4] | Potency [10] | outcome [6] | outcome [7] | outcome [8]

CCN1C=CN(C)C1C (centres undefined)
inactive: Potency [1] | Potency [2] | Potency [3] | outcome [4] | outcome [5] | outcome [6] | outcome [7] | outcome [8]

O=S(=O)(O)c1cccc(S(=O)(=O)O)c1
inactive: Potency [1] | Potency [2] | Potency [3] | outcome [4] | outcome [5] | outcome [6] | outcome [7] | outcome [8]

CCC(C(=O)NC(=O)NC(C)=O)c1ccccc1 (centres undefined)
inactive: Potency [1] | Potency [2] | Potency [3] | outcome [4] | Potency [10] | outcome [5] | outcome [6] | outcome [7] | outcome [8]

CC(C)[C@H]1CC[C@@H](C)CC1=O
inactive: Potency [9] | Potency [3] | outcome [4] | outcome [5] | outcome [6] | outcome [7] | outcome [8]

CC1CCC(CO)CC1 (centres undefined)
inactive: Potency [1] | Potency [2] | Potency [3] | outcome [4] | outcome [5] | outcome [6] | outcome [7] | outcome [8]

C1CCC2(CCCCO2)OC1
inactive: Potency [1] | Potency [2] | Potency [3] | outcome [4] | Potency [10] | outcome [5] | outcome [6] | outcome [7] | outcome [8]

Cc1ncc(COP(=O)(O)O)c(C=O)c1O
inactive: Potency [1] | Potency [2] | Potency [3] | outcome [4] | Potency [10] | outcome [5] | outcome [6] | outcome [7] | outcome [8]

CC[N+](CC)(CC(=O)Nc1c(C)cccc1C)Cc1ccccc1 (tested in a mixture with another compound)
inactive: Potency [1] | Potency [2] | Potency [3] | outcome [4] | outcome [5] | outcome [6] | outcome [7] | outcome [8]

NS(=O)(=O)Cc1noc2ccccc12
inactive: Potency [1] | Potency [2] | Potency [3] | outcome [4] | outcome [5] | outcome [6] | outcome [7] | outcome [8]
